Sampled rows, rich in hits. Any-hit rate of the full collection: about 11%.
USP28 block – inhibitors of human USP28 deubiquitinase. Ubiquitin carboxyl-terminal hydrolase 28 (Homo sapiens), Q96RU2. purified USP28, Ub-rhodamine cleavage fluorescence, 30 min. inhibition, % at 25 µM. 47,000 compounds, 3% hits. AID 1645857, 2021
OTUD3 block – inhibitors of human OTUD3 deubiquitinase | purified OTUD3, Ub-rhodamine fluorescence, 2 h | inhibition, % at 25 µM | 47,000 compounds, 0.7% hits | AID 1645858, 2021
Target sequence (Q5T2D3 whole entry, looked up): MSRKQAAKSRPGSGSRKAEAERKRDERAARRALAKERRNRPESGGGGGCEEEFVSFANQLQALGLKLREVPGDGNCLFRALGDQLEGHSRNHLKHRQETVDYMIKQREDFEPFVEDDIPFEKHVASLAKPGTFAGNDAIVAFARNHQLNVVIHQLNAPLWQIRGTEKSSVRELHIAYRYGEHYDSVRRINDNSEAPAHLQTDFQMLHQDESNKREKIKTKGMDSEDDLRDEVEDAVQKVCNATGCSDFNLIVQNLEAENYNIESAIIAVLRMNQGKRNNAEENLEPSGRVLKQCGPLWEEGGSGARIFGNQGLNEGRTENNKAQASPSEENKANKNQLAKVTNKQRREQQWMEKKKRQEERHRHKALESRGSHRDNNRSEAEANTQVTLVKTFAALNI
USP17 block – inhibitors of human USP17 deubiquitinase. Ubiquitin carboxyl-terminal hydrolase 17-like protein 5 (Homo sapiens), A8MUK1. purified USP17, Ub-rhodamine cleavage fluorescence, 3 h. inhibition, % at 50 µM. 47,000 compounds, 6.5% hits. AID 1645855, 2021
USP30 block – inhibitors of human USP30 deubiquitinase; Ubiquitin carboxyl-terminal hydrolase 30 (Homo sapiens), Q70CQ3; purified USP30, Ub-rhodamine cleavage fluorescence; inhibition, % at 25 µM; 47,000 compounds, 5.3% hits; AID 1645860, 2021
An asterisk follows results filed as active; . = no result shown. Cut-off read from the data, not from the text of the source: active = inhibition above about 30%; inactive = the rest.

SMILES | USP28 block | OTUD3 block | USP17 block | USP30 block
O=C1CC(C(=O)Nc2ccc3c(c2)OCO3)n2ncnc2N1 (stereo not drawn) | 9 | 10 | -9 | 16
CCc1ccc(-n2c(=O)[nH]c3c(c2=O)C(C)(C)Cc2ccccc2-3)cc1 | 3 | 8 | 37* | -1
COc1ccc(Cn2cccc(-c3nc(C4CC4)no3)c2=O)cc1F | 31* | 3 | 1 | 10
CC(=O)N[C@@]12CN(C(C)=O)CC[C@@H]1[C@@H](c1ccccc1)N(CC(=O)Nc1cccc(F)c1C)C2 | -19 | -4 | -20 | -43
CC[C@@H]1CCC[C@H](C)CC[C@@H](O[C@@H]2O[C@@H](C)[C@@H](O)[C@@H](N)[C@H]2O)[C@H](CC)CCCNC1=O | 83* | 36* | 83* | 95*
O=C(CSc1nnc(CNC(=O)c2ccco2)o1)Nc1ccc(OC(F)(F)F)cc1 | -4 | -8 | -6 | -21
CCC(=O)Nc1c(C)noc1/C=C\c1ccc(S(=O)(=O)Nc2ccc(F)cc2F)cc1 | 3 | 3 | 22 | 46*
O=C(Nc1nc2ccc(Br)cc2s1)C1CC1c1ccccc1 (stereo not drawn) | -7 | -1 | -6 | -11
CCc1ccccc1NC(=O)Cn1c(=O)n(CCC(=O)NCC2CCCO2)c(=O)c2cc(OC)c(OC)cc21 (stereo not drawn) | 7 | 11 | 30* | 16
CCc1cc2c(=O)n(Cc3ccco3)c(SCC(=O)Nc3ccccc3O)nc2s1 | 13 | 6 | . | 44*
Cc1ccc(-n2nc(C)c(/C=C(\C#N)c3nc4ccccc4[nH]3)c2C)cc1C | -57 | -52 | -72 | -280
CC1CC(=O)NCCN1c1nc(C(F)(F)F)nc2ccccc12 (stereo not drawn) | 0 | 8 | 0 | -3
C=C[C@]1(C)C=C2C(=O)[C@]3(O)OC(=O)[C@@]4(CCCC(C)(C)[C@H]34)[C@@]2(O)CC1 | 24 | 11 | 69* | 25
CC1CCN(c2c(S(=O)(=O)c3ccccc3)cnc3ccc(F)cc23)CC1 | 3 | 6 | -3 | 7
Cc1cc(C)nc(SCC(=O)N(Cc2ccco2)C2(C(=O)Nc3c(C)cccc3C)CCCCC2)n1 | 27 | 57* | 58* | 40*
O=C(COc1ccc(-c2ccccc2)cc1)N1CCN(C(=O)c2ccco2)CC1 | -6 | -6 | 20 | 31*
CCc1ccc(NC(=O)Cn2cnc(S(=O)(=O)N3CCCC3)c2)cc1 | 7 | 10 | 21 | 14
CCCCN1CC(C(=O)Nc2ccc(C(=O)Nc3ccc(F)c(Cl)c3)cc2)CC1=O (stereo not drawn) | 16 | 3 | 52* | 27
O=S(=O)(c1ccc2nsnc2c1)N1CCCCC1c1cccnc1 (stereo not drawn) | -24 | -21 | -27 | -103
Cc1ccc(N(C(=O)CCCC(=O)Nc2ccccn2)C(C(=O)NC2CCCC2)c2ccc(F)cc2)c(C)c1 (stereo not drawn) | 1 | 12 | 16 | 9
Cn1c(=O)c2c(ncn2CCOc2ccc(Br)cc2)n(C)c1=O | 16 | 14 | 13 | 22
Cc1cc(Cl)ccc1NC(=O)CCS(=O)(=O)c1ccc2c(c1)OCC(=O)N2 | -9 | 7 | 34* | -8
CC(C)N(Cc1cc(=O)[nH]c2ccccc12)C(=O)c1ccccc1 | -7 | -3 | -3 | -10
CC1CCN(C(=O)[C@@H]2CC[C@@H]3[C@@H](CCN3Cc3cnn(C)c3)O2)CC1 | 2 | 9 | -16 | 14
O=C(NC(Cc1ccccc1)c1nc2ccccc2[nH]1)c1nc(Cl)ccc1Cl (stereo not drawn) | 24 | -11 | 23 | -58
SMILES | USP28 block | OTUD3 block | USP17 block | USP30 block
O=C(COc1ccccc1-c1nnc(-c2ccccc2)o1)Nc1ccccc1Cl | 5 | 1 | 9 | 9
O=C(Cn1cc(-c2ccccc2)c2ncn(C3CC3)c(=O)c21)NCc1ccc2c(c1)OCO2 | -10 | -3 | -8 | -76
CC(=O)N1CCN(c2nc3c(s2)CC(C(=O)Nc2cc(C)cc(C)c2)CC3)CC1 (stereo not drawn) | -4 | -10 | 8 | 5
O=C(NC1CCCCC1)N(CCCN1CCOCC1)Cc1cc2cc3c(cc2[nH]c1=O)OCO3 | -23 | 1 | -31 | -14
O=C(C1CCCC1)N1CCCC(Cc2cc(-c3ccccc3F)no2)(C(=O)O)C1 (stereo not drawn) | -7 | -2 | 5 | -2
O=C1COc2ccc(C(=O)C3CCNCC3)cc2N1 | 8 | 10 | 9 | 15
CC(=O)c1ccc(NC(=O)C2CCN(S(=O)(=O)c3cccnc3)CC2)cc1 | 13 | 12 | 14 | 35*
Cc1cc(N2CC(C)OC2=O)nc(C2CCN(C(=O)C(C)(C)C)CC2)n1 (stereo not drawn) | 4 | 9 | 10 | 16
Cc1ccc(NC(=O)C(C)Nc2nc(Nc3ccccc3)nc(Nc3ccccc3)n2)cc1 (stereo not drawn) | 7 | 5 | 20 | 45*
O=C(Nc1ccccc1)C1COc2ccccc2C1 (stereo not drawn) | 7 | 0 | 32* | 29
O=C1c2ccccc2C2c3[nH]c4ccccc4c3C(c3ccc4c(c3)OCO4)CN12 (stereo not drawn) | 13 | -1 | 33* | -25
COc1ccc(NC(=O)C(C)n2c(=O)cc(-c3ccccc3)c3c(C)nn(C)c32)cc1OC (stereo not drawn) | 7 | 21 | 19 | 31*
COC(=O)c1ccc2c(c1)C(=O)c1ccccc1CO2 | 32* | 15 | 26 | 24

Screens (PubChem)
